These results are taken from PubChem BioAssay (NCI).

The panel holds about 83,000 compounds, 20% with a hit somewhere; the sample as a whole holds those more often.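 Method: cells in 96-well plates; compound added at one concentration; 48 h incubation; percent growth measured; values under 10 scored active.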 The source made the active and inactive calls.

In this experiment the test system is MDA-MB-468 breast. Kind of experiment: NCI-60 one-dose screen, 48 h (100 = growth as untreated, 0 = no growth, -100 = all killed). The conditions noted are these: 10 µM unless noted.
`CCCOc1ccc2nc(NC(=O)OC)[nH]c2c1`: the growth was -3.99% (active).
For `CC(=O)N1N=C(c2ccc(Nc3nc(Nc4ccc(F)cc4)nc(Nc4ccc(Cl)cc4)n3)cc2)CC1c1ccc(N(C)C)cc1` (stereo not given) the value was 56.2% (inactive).
In the case of `O=C1OCC2=C1C(c1ccncc1)c1cc3c(cc1N2CCO)OCO3` (stereo not given), the growth is 96.3% (inactive).
For `CCOC(=O)c1c(Cl)c2c(n1Cc1ccccc1)-c1oncc1CCC2` the value was 56% (inactive); for `COc1cc(OC)c(S(N)(=O)=O)cc1C(C)=O`, 98.4% (inactive); for `Cc1cccc(-c2nnc(SCC(=O)Nc3ncc(Cc4ccccc4)s3)n2N2C(=O)CSC2=S)c1`, 62.1% (inactive).
For `CCOc1ccc([C@H]2C(C(=O)c3ccc(Cl)cc3)C3(N[C@@H]2c2ccccc2)C(=O)Nc2ccc(Br)cc23)cc1` (stereo not given in full) the value was -17.1% (active).
As to `FC(F)(F)c1cccc(Oc2ccc(Nc3ncnc4ccc(OCCCN5CCOCC5)cc34)cc2Cl)c1`, the growth is 5.72% (active).
Consider `CCOC(=O)C1=C(N)Oc2c(sc3c(C)cccc23)C1c1ccc(Cl)cc1` (stereo not given), for which the growth was -2.2% (active).
For the molecule `CCCCCc1cc[n+](CC(=O)c2ccc([N+](=O)[O-])cc2)cc1`, the growth was 11.8% (inactive).
For `O=S(=O)(Nc1ncccn1)c1ccc(Nc2ccc3nnc(-c4ccncc4)n3n2)cc1` the value was 103% (inactive); for `CC(C)NS(=O)(=O)/N=C1\NC(=O)NC1=C(Cl)Cl`, 60.6% (inactive); for `O=C(CCN1CCCC1)Nc1ccc2c(Nc3ccccc3)c3ccccc3nc2c1`, -14.9% (active).
For the molecule `O=c1[nH]c(CNc2ccc(NCc3c(-c4ccccc4)no[n+]3[O-])cc2)nc2c1cnn2-c1ccccc1`, the growth was 33.2% (inactive).
For `Nc1c(-c2nc3ccccc3c(=O)[nH]2)nnn1-c1ccc(Cl)cc1` the value was 105% (inactive); for `COc1cc2ncnc(Nc3ccc(S(=O)(=O)Nc4nccs4)cc3)c2cc1OCCCN1CCCC1`, 99.2% (inactive).
On to `Brc1cccc(-c2cc(-c3ccc4c(c3)OCCCO4)[nH]n2)c1`, for which the growth is 50.6% [25 µM] (inactive).
As for `CC(C)(C)OC(=O)c1ccc(NCc2cc(O)ccc2O)cc1`, the growth was -17.6% (active).
On to `COc1cc(CSc2nc3ccc(Cl)cc3c(=O)n2-c2ccccc2)cc(OC)c1OC`, for which the growth is 57.4% (inactive).
With `CCCCCCOC(=O)c1cc(-c2ccc(F)cc2)nc2ccccc12`, the growth was 105% (inactive).
Consider `COc1ccc(-c2nc3sccn3c2-c2ccnc(NCCNS(=O)(=O)c3ccc(C(F)(F)F)cc3)n2)cc1`, for which the growth was 30.2% (inactive).
Consider `COc1cnc2c(c1)C(=O)c1c-2n(CCCNC2=NCCS2)c(=O)c2cc(Cl)ccc12`, for which the growth was -4.65% (active).
Consider `CCCCCCCCCCCCCCCC(N)c1ccccc1` (stereo not given), for which the growth was -82.2% (active).
On to `CC(C)(C)c1cc(NC(=O)Nc2ccc(-c3cn4c5c(sc4n3)CCc3c[nH]cc3-5)cc2)no1`, for which the growth is 22.6% (inactive).
With `N#CC1(Nc2ccc3c4c(cccc24)CC3)CCCCC1`, the growth was -35.3% (active).
In the case of `S=C1SCN(Cc2ccccc2)CN1Cc1ccccc1`, the growth was 38.5% (inactive).
Take `Cc1ccc(C2C=C(c3ccc(Cl)cc3)N=C3SC=CN32)c(Br)c1` (stereo not given): the growth was 69.7% (inactive).
Take `CC(C)(C)c1ccc(O)c(-c2ccccc2)c1`: the growth was 140% (inactive).
`CC(C)(C)CC(C)(C)Nc1c(-c2ccncc2)nc2cnccn12`: the growth was 87.5% (inactive).
`O=C1CN(Cc2ccc(C(=O)NO)cc2)C(=O)[C@@H](Cc2ccccc2)N1`: the growth was 109% (inactive).
`Nc1n[nH]c(-c2cc(Cl)ccc2O)c1-c1ccccc1`: the growth was 83.5% (inactive).
In the case of `C[C@]12CC[C@@H]3c4ccc(O)c([N+](=O)[O-])c4CC[C@H]3[C@@H]1CC[C@@H]2NS(=O)(=O)c1cccc(Br)c1`, the growth is 39.8% (inactive).
Regarding `NC(=N\N=C/c1ccccc1[N+](=O)[O-])/C(N)=N\N=C/c1ccccc1[N+](=O)[O-]`, the growth was 101% (inactive).
On to `O=C(/C=C/c1cc(-c2ccc3c(c2)OCO3)n[nH]1)c1ccc2c(c1)OCO2`, for which the growth is 77.2% (inactive).
For `CCOC(=O)c1ccccc1NC1=C(Cl)C(=O)c2nc(C)ccc2C1=O`, the growth was 97.3% (inactive).
For `CC[C@]1(O)C[C@@H]2CN(CCc3c([nH]c4ccccc34)[C@@](C(=O)OC)(c3cc4c(cc3OC)N(C)[C@H]3[C@@](O)(C(=O)OC)[C@H](OC(=O)CCCBr)[C@]5(CC)C=CCN6CC[C@]43[C@@H]65)C2)C1` the value was 31.8% (inactive); for `Cn1c(=O)c2[nH]c(=S)n(Cc3ccccc3)c2n(C)c1=O`, 115% (inactive); for `NS(=O)(=O)c1ccc(-n2nc(-c3ccc(Cl)cc3)ccc2=O)cc1`, 56.9% (inactive).
For `O=C(NC1CC1)c1cc2n(n1)CC(c1ccccc1)N2` (stereo not given) the value was 98.5% (inactive); for `N#C/C(=C\c1cccc(C#N)c1)c1ccccc1`, 106% (inactive).
